Data taken from the supplement of paper PMC10849652.
About 7,900 targets were measured; listed, in parts, are those with a hit and a random draw of the rest. About 0.6% of all pairs of compound and target were hits.

How the values were obtained:
Experiment in all cases: log2 fold change, soluble protein after heating vs DMSO (PISA); higher = thermal stabilisation; K562 cells, 10 uM, 30 min; active = over 0.2 and 3.5 SD of the protein, either way, in both replicates (recomputed)
[1] = compound: COC1=CC=C(C=C1)CN2C=CC3=C2C=C(C=C3)C(=O)NO
Summary of the method: (§1)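 K562 cells at 2×10^6 cells/mL were treated with 10 μM compound for 30 min. Aliquots were heated for 3 min across 48°C-58°C, pooled, and extracted in PBS with 0.5% NP-40 at 4°C; soluble protein was the supernatant after 21,000xg for 90 min. Soluble protein was quantified by TMTpro 16plex LC-MS/MS with channel sums equalised, and reported as log2 fold change in thermal stability against DMSO controls, with values from duplicates.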

[2] = compound: CON(C)C(=O)N1N=C(c2cc(F)ccc2F)S[C@@]1(CCCN)c1ccccc1 [filanesib]
Summary of the method: as §1

[3] = compound: CO[C@H]1C[C@@H]2CC[C@@H](C)[C@@](O)(O2)C(=O)C(=O)N2CCCC[C@H]2C(=O)O[C@H]([C@H](C)C[C@@H]2CC[C@H](n3cnnn3)[C@H](OC)C2)CC(=O)[C@H](C)/C=C(\C)[C@@H](O)[C@@H](OC)C(=O)[C@H](C)C[C@H](C)/C=C/C=C/C=C/1C [zotarolimus]
Summary of the method: as §1

[4] = compound: COc1cc(C(=O)O)ccc1NC(=O)[C@@H]1N[C@@H](CC(C)(C)C)[C@](C#N)(c2ccc(Cl)cc2F)[C@H]1c1cccc(Cl)c1F [idasanutlin]
Summary of the method: as §1

[5] = compound: COc1cc(Nc2ncc3c(n2)-c2ccc(Cl)cc2C(c2c(F)cccc2OC)=NC3)ccc1C(=O)O [alisertib]
Summary of the method: as §1

[6] = compound: COc1cc2nc(-c3cc(F)ccc3O)nc(N[C@@H]3CNC[C@H]3C(C)(C)O)c2cc1OC
Summary of the method: as §1

[7] = compound: COc1cc2ncnc(Nc3ccc(F)c(Cl)c3)c2cc1OCCCN1CCOCC1 [gefitinib]
Summary of the method: as §1

[8] = compound: COc1cccc2cc(-c3nc([C@H]4CC[C@H](C(=O)O)CC4)n4ncnc(N)c34)[nH]c12
Summary of the method: as §1

[9] = compound: CS(=O)(=O)CCNCc1ccc(-c2ccc3ncnc(Nc4ccc(OCc5cccc(F)c5)c(Cl)c4)c3c2)o1 [lapatinib]
Summary of the method: as §1

[10] = compound: CS(=O)(=O)N1CCN(Cc2cc3nc(-c4cccc5[nH]ncc45)nc(N4CCOCC4)c3s2)CC1 [pictilisib]
Summary of the method: as §1

[11] = compound: CS(=O)(=O)c1ccc(-c2cnc(N)c(C(=O)Nc3ccccc3)n2)cc1
Summary of the method: as §1

[12] = compound: C[C@@H](Oc1cc(-c2cnn(C3CCNCC3)c2)cnc1N)c1c(Cl)ccc(F)c1Cl [crizotinib]
Summary of the method: as §1

[13] = compound: C[C@@H]1COCCN1C2=NC(=NC(=C2)C3(CC3)S(=O)(=O)C)C4=C5C=CNC5=CC=C4
Summary of the method: as §1

[14] = compound: C[C@H](C1=CC=C(C=C1)C(=O)NC2=C3C=CNC3=NC=C2)N
Summary of the method: as §1

[15] = compound: C[C@H](Nc1ncnc2nc[nH]c12)c1cc2cccc(Cl)c2c(=O)n1-c1ccccc1 [duvelisib]
Summary of the method: as §1

[16] = compound: Cc1cc(Nc2cc(CN3CCOCC3)c3nc(C)c(Cc4ccc(Cl)cc4F)n3n2)n[nH]1 [gandotinib]
Summary of the method: as §1

[17] = compound: Cc1cc(Nc2cc(N3CCN(C)CC3)nc(Sc3ccc(NC(=O)C4CC4)cc3)n2)n[nH]1 [tozasertib]
Summary of the method: as §1

[18] = compound: Cc1cc(SCc2sc(-c3ccc(C(F)(F)F)cc3)nc2C)ccc1OCC(=O)O
Summary of the method: as §1

[19] = compound: Cc1ccc(-n2nc(C(C)(C)C)cc2NC(=O)Nc2ccc(OCCN3CCOCC3)c3ccccc23)cc1 [doramapimod]
Summary of the method: as §1

[20] = compound: Cc1ccc(C(=O)N(CCCN)[C@@H](c2nc3cc(Cl)ccc3c(=O)n2Cc2ccccc2)C(C)C)cc1 [ispinesib]
Summary of the method: as §1

Measured: log2 fold change

MORF4L2 (UniProt Q15014)
UniProt Q15014, sequence (Q15014 whole entry, looked up): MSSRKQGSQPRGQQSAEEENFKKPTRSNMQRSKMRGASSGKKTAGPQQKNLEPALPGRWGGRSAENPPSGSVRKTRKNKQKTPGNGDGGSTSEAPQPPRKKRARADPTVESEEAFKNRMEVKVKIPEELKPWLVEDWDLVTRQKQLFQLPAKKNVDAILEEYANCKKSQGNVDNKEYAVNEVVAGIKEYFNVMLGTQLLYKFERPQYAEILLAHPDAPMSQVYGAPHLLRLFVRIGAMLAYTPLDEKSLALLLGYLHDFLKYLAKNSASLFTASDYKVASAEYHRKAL
inactive: [1] -0.149 | [2] 0.146 | [3] -0.044 | [4] 0.045 | [5] -0.066 | [6] -0.085 | [7] -0.048 | [8] -0.074 | [9] 0.03 | [10] -0.063 | [11] -0.085 | [12] 0.013 | [14] 0.053 | [15] -0.201 | [16] 0.085 | [17] -0.007 | [18] -0.012 | [19] 0.035 | [20] 0.011
active: [13] -0.275

NDUFA12 (UniProt Q9UI09)
UniProt Q9UI09, sequence (Q9UI09 whole entry, looked up): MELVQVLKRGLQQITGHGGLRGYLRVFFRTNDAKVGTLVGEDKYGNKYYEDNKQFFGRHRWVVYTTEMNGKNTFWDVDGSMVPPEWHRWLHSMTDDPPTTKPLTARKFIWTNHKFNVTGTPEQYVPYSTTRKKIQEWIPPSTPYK
inactive: [1] -0.011 | [2] -0.071 | [3] 0.002 | [4] -0.213 | [5] 0.019 | [6] -0.167 | [7] -0.086 | [8] 0.056 | [9] -0.04 | [10] 0.023 | [11] 0.107 | [12] -0.033 | [13] 0.025 | [14] 0.015 | [15] 0.033 | [16] -0.206 | [17] -0.048 | [18] 0.115 | [19] 0.03
active: [20] -0.385

MSH3 (UniProt P20585)
UniProt P20585, sequence (P20585 whole entry, looked up): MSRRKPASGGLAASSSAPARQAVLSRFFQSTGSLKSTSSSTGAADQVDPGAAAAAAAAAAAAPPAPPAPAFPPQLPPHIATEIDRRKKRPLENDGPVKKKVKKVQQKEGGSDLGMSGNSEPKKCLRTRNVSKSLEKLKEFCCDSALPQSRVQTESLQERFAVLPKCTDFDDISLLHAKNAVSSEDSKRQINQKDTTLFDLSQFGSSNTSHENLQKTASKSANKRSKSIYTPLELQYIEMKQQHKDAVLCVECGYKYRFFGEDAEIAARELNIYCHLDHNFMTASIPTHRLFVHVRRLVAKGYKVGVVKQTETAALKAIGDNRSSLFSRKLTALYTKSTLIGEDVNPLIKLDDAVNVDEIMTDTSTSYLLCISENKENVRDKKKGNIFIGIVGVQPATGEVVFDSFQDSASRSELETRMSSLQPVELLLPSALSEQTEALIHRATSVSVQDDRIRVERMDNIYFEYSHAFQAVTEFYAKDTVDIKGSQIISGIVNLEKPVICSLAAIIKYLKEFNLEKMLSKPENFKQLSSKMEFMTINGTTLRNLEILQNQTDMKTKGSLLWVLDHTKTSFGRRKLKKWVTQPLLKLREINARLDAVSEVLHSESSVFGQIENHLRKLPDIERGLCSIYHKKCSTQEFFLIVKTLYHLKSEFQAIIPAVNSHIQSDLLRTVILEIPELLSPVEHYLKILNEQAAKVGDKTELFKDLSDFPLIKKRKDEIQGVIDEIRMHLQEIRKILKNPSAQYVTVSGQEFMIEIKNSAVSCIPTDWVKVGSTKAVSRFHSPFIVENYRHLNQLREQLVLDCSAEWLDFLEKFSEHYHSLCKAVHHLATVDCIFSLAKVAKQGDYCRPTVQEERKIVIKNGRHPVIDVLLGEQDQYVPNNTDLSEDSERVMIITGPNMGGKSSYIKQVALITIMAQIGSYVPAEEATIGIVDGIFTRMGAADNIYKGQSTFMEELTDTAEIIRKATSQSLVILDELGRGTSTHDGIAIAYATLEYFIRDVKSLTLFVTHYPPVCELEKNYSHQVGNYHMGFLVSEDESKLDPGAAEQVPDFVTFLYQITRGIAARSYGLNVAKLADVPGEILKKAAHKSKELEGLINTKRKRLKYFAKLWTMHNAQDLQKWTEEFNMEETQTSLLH
inactive: [1] -0.074 | [2] 0.005 | [3] 0.036 | [4] -0.004 | [5] 0.008 | [6] 0.093 | [7] 0.005 | [8] 0 | [9] 0.042 | [10] -0.006 | [11] -0.029 | [12] 0.045 | [13] -0.031 | [14] 0.047 | [15] 0.07 | [16] -0.096 | [17] -0.003 | [18] 0.024 | [19] 0.035 | [20] 0.088

NRDC isoform 2 (UniProt O43847)
UniProt O43847, sequence (O43847 whole entry, looked up): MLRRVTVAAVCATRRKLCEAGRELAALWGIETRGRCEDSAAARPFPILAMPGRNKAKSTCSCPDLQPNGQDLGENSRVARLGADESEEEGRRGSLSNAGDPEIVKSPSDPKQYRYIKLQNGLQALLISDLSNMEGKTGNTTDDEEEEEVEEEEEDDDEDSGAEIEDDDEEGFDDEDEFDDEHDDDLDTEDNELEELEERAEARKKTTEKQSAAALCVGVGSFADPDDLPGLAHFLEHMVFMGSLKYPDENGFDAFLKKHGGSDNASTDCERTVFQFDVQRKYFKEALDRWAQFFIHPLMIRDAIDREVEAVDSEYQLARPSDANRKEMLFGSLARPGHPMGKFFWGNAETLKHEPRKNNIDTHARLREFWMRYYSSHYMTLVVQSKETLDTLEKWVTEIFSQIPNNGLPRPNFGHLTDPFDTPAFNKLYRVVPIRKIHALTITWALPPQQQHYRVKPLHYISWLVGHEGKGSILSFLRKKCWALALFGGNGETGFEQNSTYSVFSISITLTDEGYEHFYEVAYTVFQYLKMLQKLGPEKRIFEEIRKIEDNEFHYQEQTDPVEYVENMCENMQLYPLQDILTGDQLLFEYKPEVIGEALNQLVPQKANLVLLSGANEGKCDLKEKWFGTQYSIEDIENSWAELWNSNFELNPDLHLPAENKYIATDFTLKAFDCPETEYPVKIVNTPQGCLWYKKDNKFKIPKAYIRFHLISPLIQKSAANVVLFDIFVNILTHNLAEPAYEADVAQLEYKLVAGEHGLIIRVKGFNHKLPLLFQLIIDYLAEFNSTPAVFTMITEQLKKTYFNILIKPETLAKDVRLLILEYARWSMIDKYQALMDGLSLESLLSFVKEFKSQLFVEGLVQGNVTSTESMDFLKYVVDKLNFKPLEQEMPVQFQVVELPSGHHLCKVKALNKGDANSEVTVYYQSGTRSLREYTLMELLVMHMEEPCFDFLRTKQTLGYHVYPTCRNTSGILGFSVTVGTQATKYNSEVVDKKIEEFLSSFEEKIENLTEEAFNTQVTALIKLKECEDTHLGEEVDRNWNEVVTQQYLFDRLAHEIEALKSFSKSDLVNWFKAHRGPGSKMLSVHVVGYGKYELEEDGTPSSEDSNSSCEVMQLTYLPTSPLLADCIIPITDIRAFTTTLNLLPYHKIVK
inactive: [1] 0 | [2] -0.038 | [3] 0.005 | [4] -0.026 | [5] 0.013 | [6] 0.076 | [7] -0.022 | [8] -0.001 | [9] -0.019 | [10] -0.029 | [11] 0.034 | [12] -0.065 | [13] 0.054 | [14] -0.034 | [15] 0.008 | [16] -0.029 | [17] 0.02 | [18] 0.089 | [19] -0.036 | [20] -0.022

NOP2 isoform 4 (UniProt P46087)
UniProt P46087, sequence (P46087 whole entry, looked up): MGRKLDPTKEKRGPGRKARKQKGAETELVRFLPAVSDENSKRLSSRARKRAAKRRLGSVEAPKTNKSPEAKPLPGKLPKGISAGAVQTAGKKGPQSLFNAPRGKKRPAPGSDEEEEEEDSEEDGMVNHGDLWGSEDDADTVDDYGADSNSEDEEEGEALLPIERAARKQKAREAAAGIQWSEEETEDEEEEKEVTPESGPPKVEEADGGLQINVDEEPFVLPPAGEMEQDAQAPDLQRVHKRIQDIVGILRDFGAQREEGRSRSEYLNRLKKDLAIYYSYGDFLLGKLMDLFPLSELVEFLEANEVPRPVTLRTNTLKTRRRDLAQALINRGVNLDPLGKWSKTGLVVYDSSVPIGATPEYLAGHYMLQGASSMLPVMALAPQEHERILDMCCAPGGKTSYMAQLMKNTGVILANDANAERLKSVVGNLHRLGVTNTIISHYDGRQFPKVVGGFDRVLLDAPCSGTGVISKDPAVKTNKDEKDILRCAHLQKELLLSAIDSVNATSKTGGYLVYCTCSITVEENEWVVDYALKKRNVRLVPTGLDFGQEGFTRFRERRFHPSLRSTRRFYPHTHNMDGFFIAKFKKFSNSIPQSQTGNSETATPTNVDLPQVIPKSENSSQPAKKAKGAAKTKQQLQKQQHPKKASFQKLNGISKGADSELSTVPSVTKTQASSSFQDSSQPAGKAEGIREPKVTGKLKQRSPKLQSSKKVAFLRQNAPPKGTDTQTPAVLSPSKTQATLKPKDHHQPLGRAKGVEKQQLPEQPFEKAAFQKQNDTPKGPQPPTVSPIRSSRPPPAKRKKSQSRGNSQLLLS
inactive: [1] -0.053 | [2] 0.651 | [3] 0.118 | [4] 0.419 | [5] -0.065 | [6] 0.375 | [7] -0.065 | [8] -0.118 | [9] 0.456 | [10] -0.039 | [11] 0 | [12] -0.127 | [13] -0.25 | [14] 0.673 | [15] -0.166 | [16] 0.231 | [17] 0.084 | [18] -0.022 | [19] 0.219 | [20] 0.163

NSUN2 (UniProt Q08J23)
UniProt Q08J23, sequence (Q08J23 whole entry, looked up): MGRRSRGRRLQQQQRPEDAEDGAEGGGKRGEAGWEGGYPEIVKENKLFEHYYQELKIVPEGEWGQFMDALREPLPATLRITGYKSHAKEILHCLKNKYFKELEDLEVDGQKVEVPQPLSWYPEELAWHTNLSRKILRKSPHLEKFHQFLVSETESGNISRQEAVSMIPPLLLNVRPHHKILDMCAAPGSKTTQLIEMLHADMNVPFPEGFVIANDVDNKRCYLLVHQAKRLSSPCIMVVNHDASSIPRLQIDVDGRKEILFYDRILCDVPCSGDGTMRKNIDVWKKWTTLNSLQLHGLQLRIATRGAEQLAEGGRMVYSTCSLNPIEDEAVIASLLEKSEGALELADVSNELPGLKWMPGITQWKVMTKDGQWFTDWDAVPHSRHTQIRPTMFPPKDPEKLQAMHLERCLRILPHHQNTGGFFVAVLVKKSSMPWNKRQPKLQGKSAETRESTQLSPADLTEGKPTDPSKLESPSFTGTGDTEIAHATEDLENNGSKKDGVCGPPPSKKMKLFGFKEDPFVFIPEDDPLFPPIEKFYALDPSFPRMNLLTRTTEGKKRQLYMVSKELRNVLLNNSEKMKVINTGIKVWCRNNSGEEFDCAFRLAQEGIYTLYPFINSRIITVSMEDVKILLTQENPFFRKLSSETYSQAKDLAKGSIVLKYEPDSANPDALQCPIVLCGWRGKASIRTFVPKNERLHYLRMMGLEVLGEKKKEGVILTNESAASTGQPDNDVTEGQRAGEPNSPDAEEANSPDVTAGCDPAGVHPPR
inactive: [1] -0.153 | [2] -0.002 | [3] -0.046 | [4] 0.021 | [5] -0.022 | [6] -0.235 | [7] 0.015 | [8] -0.003 | [9] 0.035 | [10] -0.088 | [11] -0.107 | [12] -0.034 | [13] 0.031 | [14] 0.008 | [15] -0.077 | [16] -0.151 | [17] 0.065 | [18] 0.053 | [19] 0.067 | [20] -0.098
